Measurements as given in PubChem BioAssay (Tox21).
Records with an inconclusive call do not appear. Calls of active or inactive are those of the source. Unless noted, calls come from the whole dose curve.

Legend:
[1] = Nuclear factor erythroid 2-related factor 2/antioxidant responsive element (Nrf2/ARE) small molecule agonists: qHTS cell viability counter screen in human keratinocytes (AID 1919968; active = well fitted curve in the direction sought with a large enough effect in the repeat runs; an effect the other way counts as inactive or inconclusive; note: nearly all actives have a fitted effect of over 55% in size)
Method in brief: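 Cells of the KeratinoSens line were plated at 1,500 per well and left for 5 h before compound transfer from DMSO stocks. After a 23 h incubation (37 C, 5% CO2), CellTiter-Fluor was added. Signal was taken as fluorescence intensity 1 h later.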

[2] = Nuclear factor erythroid 2-related factor 2/antioxidant responsive element (Nrf2/ARE) small molecule agonists: luciferase reporter gene qHTS assay in human keratinocytes (AID 1919969); note: nearly all actives have a fitted effect of over 35% in size
[3] = biological target: Gonadotropin-releasing hormone receptor (Homo sapiens) (UniProt P30968); assay: Human gonadotropin-releasing hormone receptor (GnRHR) small molecule agonists, calcium flux assay in GnRHR-HEK293 cells (AID 1920063); note: nearly all actives have a fitted effect of over 35% in size
Chain of Gonadotropin-releasing hormone receptor (Homo sapiens) (P30968 whole entry, looked up): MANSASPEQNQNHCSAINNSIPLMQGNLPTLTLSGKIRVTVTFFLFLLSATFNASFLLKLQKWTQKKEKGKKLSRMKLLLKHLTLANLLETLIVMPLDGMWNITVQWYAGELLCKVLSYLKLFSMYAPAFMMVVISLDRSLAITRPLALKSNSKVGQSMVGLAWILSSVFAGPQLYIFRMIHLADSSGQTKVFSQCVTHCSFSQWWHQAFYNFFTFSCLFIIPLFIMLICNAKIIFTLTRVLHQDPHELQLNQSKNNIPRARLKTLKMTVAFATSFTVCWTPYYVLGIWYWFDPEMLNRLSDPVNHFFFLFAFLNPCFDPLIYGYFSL
Method in brief: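 Compounds dissolved in DMSO are pin-transferred onto dye-loaded GnRHR-HEK293 cells, which were seeded 18 h before at 37 C/5% CO2. Calcium signal is read as fluorescence intensity at 1 s intervals for 3 min.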

[4] = biological target: KiSS-1 receptor (Homo sapiens) (UniProt Q969F8); assay: Human kisspeptin (KISS1R) small molecule agonists, calcium flux assay in KISS1R-HEK293 cells (AID 1920064; active = well fitted curve in the direction sought with a large enough effect in the repeat runs; an effect the other way counts as inactive or inconclusive)
Chain of KiSS-1 receptor (Homo sapiens) (Q969F8 whole entry, looked up): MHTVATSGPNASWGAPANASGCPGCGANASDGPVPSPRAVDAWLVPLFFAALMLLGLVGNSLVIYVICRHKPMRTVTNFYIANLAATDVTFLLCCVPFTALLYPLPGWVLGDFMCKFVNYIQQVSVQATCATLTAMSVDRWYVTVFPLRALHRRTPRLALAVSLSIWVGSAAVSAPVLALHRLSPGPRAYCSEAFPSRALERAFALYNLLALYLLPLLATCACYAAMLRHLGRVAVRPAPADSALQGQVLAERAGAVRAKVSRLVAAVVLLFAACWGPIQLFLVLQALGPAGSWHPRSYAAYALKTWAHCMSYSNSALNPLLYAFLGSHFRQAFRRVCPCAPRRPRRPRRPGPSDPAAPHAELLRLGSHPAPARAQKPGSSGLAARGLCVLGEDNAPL
Method in brief: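 Cell line: HEK293, stable human KISS1R. Dye loading 1 h at 37 C after 18 h culture. Read: kinetic fluorescence, 480/540 nm, 3 min at 1 s intervals.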

[5] = G protein-coupled receptor (GPCR) small molecule agonists, calcium flux assay: HEK293 wild type cell line counter screen (AID 1920065)
Method in brief: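 Tox21 10K compounds, 15 concentrations each in triplicate, pin-transferred in DMSO onto dye-loaded cells; kinetic read at 480/540 nm for 3 min, 1 s intervals.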

[6] = p53 small molecule agonists, cell-based qHTS assay with human liver microsomes (AID 1963577);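 note: p53 response element beta-lactamase reporter cells with liver microsomes plus NADPH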
Method in brief: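 16 h, 37 C exposure of p53RE-bla cells to compounds with human liver microsomes and NADPH (0.5 mg/mL final each); detection via LiveBLAzer mixture, 2 h dark at room temperature.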

[7] = p53 small molecule agonists, cell-based qHTS assay with rat liver microsomes (AID 1963578)
Method in brief: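 With rat liver microsomes and NADPH present (0.5 mg/mL final each), p53RE-bla cells are treated with compound for 16 h at 37 C. LiveBLAzer detection mixture is then applied for 2 h at room temperature in the dark.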

[8] = p53 small molecule agonists, cell-based qHTS assay with human liver microsomes: qHTS cell viability counter screen (AID 1963579); note: nearly all actives have a fitted effect of over 45% in size
Method in brief: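 In this multiplexed counter screen, the reporter plates were subsequently treated with CellTiter-Glo so that cell viability, reflected by luminescence, could be recorded for p53RE-bla cells dosed 16 h with compounds under microsomal activation (HLM and NADPH).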

[9] = p53 small molecule agonists, cell-based qHTS assay with rat liver microsomes: qHTS cell viability counter screen (AID 1963580); note: nearly all actives have a fitted effect of over 45% in size
Method in brief: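 Cytotoxicity counter screen: intracellular ATP read by CellTiter-Glo luminescence in the p53 reporter wells. HCT-116 p53RE-bla cells were treated for 16 h at 37 C alongside rat liver microsomes and NADPH, each 0.5 mg/mL final.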

[10] = p53 small molecule agonists, cell-based qHTS assay: qHTS cell viability counter screen (AID 1963581); note: nearly all actives have a fitted effect of over 45% in size
Method in brief: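 ATP content measured by luminescence in HCT-116 p53RE-bla cells treated 16 h at 37 C, same wells as the reporter screen.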

[11] = p53 small molecule agonists, cell-based qHTS assay (AID 1963582; active = well fitted activation curve with a large enough effect in the signal ratio in the repeat runs, not every such curve was filed as active; the % refers to the signal ratio)
Method in brief: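 16 h compound exposure (37 C) of p53 response element–bla cells, preceded by 5 h recovery at 37 C/5% CO2; read-out via LiveBLAzer B/G FRET substrate, 2 h RT, fluorescence intensity.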

[12] = biological target: 5-hydroxytryptamine receptor 2A (Homo sapiens) (UniProt P28223); assay: 5-hydroxytryptamine receptor 2A (HTR2A) small molecule antagonists, cell-based qHTS assay (AID 1963586); note: nearly all actives have a fitted effect of over 45% in size
Chain of 5-hydroxytryptamine receptor 2A (Homo sapiens) (P28223 whole entry, looked up): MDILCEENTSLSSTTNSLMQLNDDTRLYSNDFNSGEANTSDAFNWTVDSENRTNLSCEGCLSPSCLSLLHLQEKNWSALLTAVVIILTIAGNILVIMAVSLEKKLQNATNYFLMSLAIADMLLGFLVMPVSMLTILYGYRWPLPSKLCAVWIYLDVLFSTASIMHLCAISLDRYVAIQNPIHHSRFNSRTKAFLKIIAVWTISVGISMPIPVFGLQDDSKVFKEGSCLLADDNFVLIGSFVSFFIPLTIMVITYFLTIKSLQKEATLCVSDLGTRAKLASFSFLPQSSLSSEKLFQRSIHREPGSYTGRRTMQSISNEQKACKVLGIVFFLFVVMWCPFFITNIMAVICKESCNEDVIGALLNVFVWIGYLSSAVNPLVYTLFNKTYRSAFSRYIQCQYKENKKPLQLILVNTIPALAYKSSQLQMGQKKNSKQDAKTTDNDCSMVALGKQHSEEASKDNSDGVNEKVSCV
Method in brief: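 CHO cells stably expressing human HTR2A were plated for 18 h at 37 C, then loaded with calcium dye for 1 h. Compounds were preincubated 5 min at room temperature before DOI (4 nM solution) was added. Kinetic fluorescence was read for 3 min.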

[13] = biological target: 5-hydroxytryptamine receptor 2A (Homo sapiens) (UniProt P28223); assay: 5-hydroxytryptamine receptor 2A (HTR2A) small molecule agonists, cell-based qHTS assay (AID 1963587); note: nearly all actives have a fitted effect of over 30% in size
Method in brief: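 Kinetic calcium-flux fluorescence (2 min, 1 sec intervals) after compound addition in agonist mode. HTR2A-CHO cells were cultured 18 h, then dye-loaded 1 h at 37 C.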

[14] = biological target: Muscarinic acetylcholine receptor M1 (Homo sapiens) (UniProt P11229); assay: Cholinergic receptor muscarinic 1 (CHRM1) small molecule antagonists, cell-based qHTS assay (AID 1963588); note: nearly all actives have a fitted effect of over 40% in size
Chain of Muscarinic acetylcholine receptor M1 (Homo sapiens) (P11229 whole entry, looked up): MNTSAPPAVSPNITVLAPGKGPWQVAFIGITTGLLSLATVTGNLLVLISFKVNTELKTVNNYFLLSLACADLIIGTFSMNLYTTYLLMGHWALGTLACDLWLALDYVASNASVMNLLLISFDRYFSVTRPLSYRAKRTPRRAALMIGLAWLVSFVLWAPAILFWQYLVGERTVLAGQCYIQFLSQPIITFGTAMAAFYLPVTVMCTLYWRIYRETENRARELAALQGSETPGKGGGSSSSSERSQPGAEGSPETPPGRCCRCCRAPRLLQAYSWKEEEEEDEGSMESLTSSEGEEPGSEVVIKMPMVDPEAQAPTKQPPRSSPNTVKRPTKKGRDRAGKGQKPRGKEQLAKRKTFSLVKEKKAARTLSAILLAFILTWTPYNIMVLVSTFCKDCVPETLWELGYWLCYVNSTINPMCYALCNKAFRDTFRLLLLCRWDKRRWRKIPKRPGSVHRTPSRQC
Method in brief: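 Compounds were tested at 15 concentrations in three independent runs. Dye-loaded CHRM1-CHO cells were exposed 5 min at room temperature before stimulation by acetylcholine added at 50nM. Intracellular calcium was read kinetically on FDSS for 3 min.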

[15] = biological target: Muscarinic acetylcholine receptor M1 (Homo sapiens) (UniProt P11229); assay: Cholinergic receptor muscarinic 1 (CHRM1) small molecule agonists, cell-based qHTS assay (AID 1963589); note: nearly all actives have a fitted effect of over 35% in size
Method in brief: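 Homogeneous fluorescence calcium flux, agonist mode. Human M1-expressing CHO cells; compound dosed at 15 concentrations, three independent runs; signal sampled every 1 sec.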

[16] = cAMP Responsive Elements (CRE) small molecule agonists, cell-based qHTS assay (AID 1963590)
Method in brief: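 HEK 293T cells stably bearing CRE-bla were plated at 2,000 cells per well and rested 18 h. Compounds, positive controls or DMSO were added for 3 h at 37 C. LiveBLAzer B/G substrate was then loaded for 2 h at room temperature.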

[17] = cAMP Responsive Elements (CRE) small molecule antagonists, cell-based qHTS assay (AID 1963591; active = well fitted inhibition curve with a large enough effect in the signal ratio in the repeat runs, not every such curve was filed as active; the % refers to the signal ratio)
Method in brief: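 First, CRE-bla HEK293T cells settled 18 h at 37 C. Next, compound and 0.25 uM final NKH477 were applied for 3 h. Last, LiveBLAzer B/G substrate was loaded for 2 h at room temperature.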

[18] = biological target: Beta-2 adrenergic receptor (Homo sapiens) (UniProt P07550); assay: Adrenergic beta2 receptor (ADRB2) small molecule antagonists, cell-based qHTS assay (AID 1963592); note: series mostly up to about 92 µM; nearly all actives have a fitted effect of over 50% in size
Chain of Beta-2 adrenergic receptor (Homo sapiens) (P07550 whole entry, looked up): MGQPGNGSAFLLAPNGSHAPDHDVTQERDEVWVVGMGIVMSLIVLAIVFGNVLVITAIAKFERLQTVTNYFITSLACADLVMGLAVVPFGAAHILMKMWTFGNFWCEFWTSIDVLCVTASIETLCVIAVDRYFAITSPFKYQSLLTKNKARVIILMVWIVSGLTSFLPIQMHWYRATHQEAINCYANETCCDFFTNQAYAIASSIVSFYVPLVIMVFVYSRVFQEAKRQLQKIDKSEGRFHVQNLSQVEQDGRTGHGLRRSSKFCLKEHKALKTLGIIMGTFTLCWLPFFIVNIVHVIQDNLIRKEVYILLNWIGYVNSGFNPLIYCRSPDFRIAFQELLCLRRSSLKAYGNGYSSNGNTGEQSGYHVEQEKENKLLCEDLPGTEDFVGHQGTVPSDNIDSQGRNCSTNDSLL
Method in brief: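 Assay format: CHO-ADRB2 cells, 18-20hr seeding at 37C/5% CO2, then compound plus 1nM isoproterenol agonist mix for 0.5hr RT. Homogeneous time-resolved fluorescence cAMP detection after 1hr, expressed as 665/615 nm ratio.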

[19] = biological target: Beta-2 adrenergic receptor (Homo sapiens) (UniProt P07550); assay: Adrenergic beta2 receptor (ADRB2) small molecule agonists, cell-based qHTS assay (AID 1963593);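 note: CHO cells stably overexpressing human ADRB2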
Method in brief: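 CHO cells stably over-expressing ADRB2 were plated overnight at 37C, then dosed with compounds plus a stimulation mix containing 100uM IBMX and 25uM Ro-20-1724 for 0.5hr at room temperature. cAMP was measured by HTRF competition, 1hr.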

[20] = biological target: D(2) dopamine receptor (Homo sapiens) (UniProt P14416); assay: Dopamine D2 receptor (DRD2) small molecule agonists, cell-based qHTS assay (AID 1963594); note: nearly all actives have a fitted effect of over 35% in size
Chain of D(2) dopamine receptor (Homo sapiens) (P14416 whole entry, looked up): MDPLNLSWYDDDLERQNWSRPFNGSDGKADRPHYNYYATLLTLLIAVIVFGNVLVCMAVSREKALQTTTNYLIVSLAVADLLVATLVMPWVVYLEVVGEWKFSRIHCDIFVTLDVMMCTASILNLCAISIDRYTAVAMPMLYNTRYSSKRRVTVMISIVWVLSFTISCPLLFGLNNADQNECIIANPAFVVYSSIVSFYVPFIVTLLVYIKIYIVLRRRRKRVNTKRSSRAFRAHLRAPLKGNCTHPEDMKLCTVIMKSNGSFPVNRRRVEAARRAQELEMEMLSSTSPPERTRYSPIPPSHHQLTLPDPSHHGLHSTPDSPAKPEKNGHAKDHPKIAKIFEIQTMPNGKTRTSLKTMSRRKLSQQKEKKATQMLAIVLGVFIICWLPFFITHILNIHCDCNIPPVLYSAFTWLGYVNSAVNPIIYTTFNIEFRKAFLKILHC
Method in brief: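 cAMP accumulation in DRD2-HEK293 cells measured by HTRF after 1 h detection; compounds added 10 min before NKH477 (200nM […]) forskolin-analogue stimulation, 30 min at room temperature, with Ro20-1724 present at 0.1 mM final.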

Measured: Potency

CN(C(=O)c1c(O)c2ccccc2n(C)c1=O)c1ccccc1
inactive: all assays above

CC(C)(O)C(=O)O
inactive: all assays above

c1ccsc1
inactive: all assays above

CCCCOC(O)CC (stereo not given)
inactive: all assays above

FC(F)(F)C(Cl)(Cl)Cl
inactive: all assays above

NS(=O)(=O)c1ccc(N2CCCCS2(=O)=O)cc1
inactive: all assays above

CC(=O)N[C@@H](CC(C)C)C(=O)O
inactive: all assays above
